Laboratory results from PubChem BioAssay (EPA / NIEHS).
Values joined by “and” are separate entries in the source; they are usually repeats but may differ in a detail not shown here. Equal entries are not always repeated. Results filed as inconclusive are left out. Where a structure was tested more than once in an assay, its records may differ in their call. Active and inactive are the calls of the source. How the source made its calls, unless noted: active means hit-call score of the fitted dose curve at least 0.9, where 1 is the maximum; inactive means score below 0.9.

Legend:
[1] = molecular target: Transcription factor E2F1 (Homo sapiens) (UniProt Q01094); test: ATG_E2F_CIS: Attagene CIS-FACTORIAL HepG2 Assay for human E2F Transcription Factor 1 (AID 2282935); conditions: HepG2 Attagene cis-reporter, E2F reporter RNA transcripts; actives raise or lower the signal
Sequence of Transcription factor E2F1 (Homo sapiens) (Q01094 whole entry, looked up): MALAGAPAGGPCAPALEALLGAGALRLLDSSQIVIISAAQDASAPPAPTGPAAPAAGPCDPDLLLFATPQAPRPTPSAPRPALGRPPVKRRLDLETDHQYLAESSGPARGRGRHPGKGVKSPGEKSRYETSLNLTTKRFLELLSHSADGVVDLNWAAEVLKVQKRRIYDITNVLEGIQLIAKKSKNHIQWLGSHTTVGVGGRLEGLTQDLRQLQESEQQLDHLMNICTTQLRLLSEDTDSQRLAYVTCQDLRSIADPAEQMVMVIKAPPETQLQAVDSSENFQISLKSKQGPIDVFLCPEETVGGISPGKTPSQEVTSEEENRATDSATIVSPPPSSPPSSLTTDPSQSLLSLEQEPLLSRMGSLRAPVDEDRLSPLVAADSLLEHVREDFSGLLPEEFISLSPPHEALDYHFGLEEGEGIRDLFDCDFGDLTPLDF
Procedure, shortened: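 Endogenous E2F1 activity read through cis-promoter reporter units transfected into HepG2. After 24 h compound treatment, reporter mRNA measured by RT-PCR, HpaI digestion and capillary electrophoresis. Bidirectional fit versus DMSO.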

[2] = ATG_M_61_CIS: Attagene CIS-FACTORIAL HepG2 Assay for M61 Transcription Factor (Internal Marker) (AID 2282937); conditions: HepG2 Attagene CIS-FACTORIAL M61 internal marker reporter; actives raise or lower the signal
Procedure, shortened: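 Transfect HepG2 with MRTUs; dose 24 h; isolate RNA; reverse-transcribe with DNase I treatment; PCR-amplify, FAM-label and cut with HpaI for 2 h at 37 C; resolve by CE. Bidirectional fitting against DMSO.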

[3] = ATG_GRE_CIS: Attagene CIS-FACTORIAL HepG2 Assay for human Glucocorticoid Response Elements (GRE) (AID 2282947); conditions: HepG2 GRE cis-reporter, Attagene multiplex mRNA; actives raise or lower the signal
Procedure, shortened: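 Transiently transfected HepG2 cells carrying GRE cis-reporter units (endogenous TF activity) dosed 24 h; reporter mRNA quantified by RT-PCR, 6-FAM labelling, HpaI digestion and capillary electrophoresis. Bidirectional fit versus DMSO baseline.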

[4] = ATG_ISRE_CIS: Attagene CIS-FACTORIAL HepG2 Assay for human Interferon Regulatory Factor 1 (IRF1) binding to an Interferon-Stimulated Response Element (ISRE) (AID 2282948); conditions: HepG2 ISRE cis-reporter (Attagene), mRNA transcription readout; actives raise or lower the signal
Procedure, shortened: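 Quantitation relies on labelled RT-PCR fragments separated by capillary electrophoresis. Human HepG2 cells bearing cis-promoter reporter constructs were treated 24 h; DMSO served as baseline for bidirectional fitting.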

[5] = molecular target: Hepatocyte nuclear factor 6 (Homo sapiens) (UniProt Q9UBC0); test: ATG_HNF6_CIS: Attagene CIS-FACTORIAL HepG2 Assay for human Hepatocyte Nuclear Factor 6 (HNF6) (AID 2282952); conditions: HepG2 Attagene cis-factorial HNF6 reporter transcription; actives raise or lower the signal
Sequence of Hepatocyte nuclear factor 6 (Homo sapiens) (Q9UBC0 whole entry, looked up): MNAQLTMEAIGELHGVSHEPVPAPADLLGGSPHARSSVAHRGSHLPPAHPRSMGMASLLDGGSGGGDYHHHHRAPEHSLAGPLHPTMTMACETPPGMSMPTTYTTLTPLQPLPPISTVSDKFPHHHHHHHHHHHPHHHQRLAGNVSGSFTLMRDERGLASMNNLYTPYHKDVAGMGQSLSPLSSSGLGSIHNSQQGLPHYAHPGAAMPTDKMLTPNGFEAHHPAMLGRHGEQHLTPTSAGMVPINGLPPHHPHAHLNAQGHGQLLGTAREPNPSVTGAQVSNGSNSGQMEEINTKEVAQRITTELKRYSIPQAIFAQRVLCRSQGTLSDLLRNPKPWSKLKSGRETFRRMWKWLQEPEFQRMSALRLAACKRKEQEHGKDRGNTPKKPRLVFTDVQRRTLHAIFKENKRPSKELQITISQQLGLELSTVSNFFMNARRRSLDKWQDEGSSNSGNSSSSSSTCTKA
Procedure, shortened: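 Cells are HepG2 carrying transiently transfected cis-promoter reporter units. Treatment lasts 24 h, after which reporter transcripts are reverse-transcribed, amplified, FAM-labelled and sized by capillary electrophoresis. DMSO serves as baseline.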

[6] = molecular target: Heat shock factor protein 1 (Homo sapiens) (UniProt Q00613); test: ATG_HSE_CIS: Attagene CIS-FACTORIAL HepG2 Assay for human Heat Shock Transcription Factor 1 (HSE) (AID 2282953); conditions: HepG2 HSE cis-reporter, Attagene RNA transcription; actives raise or lower the signal
Sequence of Heat shock factor protein 1 (Homo sapiens) (Q00613 whole entry, looked up): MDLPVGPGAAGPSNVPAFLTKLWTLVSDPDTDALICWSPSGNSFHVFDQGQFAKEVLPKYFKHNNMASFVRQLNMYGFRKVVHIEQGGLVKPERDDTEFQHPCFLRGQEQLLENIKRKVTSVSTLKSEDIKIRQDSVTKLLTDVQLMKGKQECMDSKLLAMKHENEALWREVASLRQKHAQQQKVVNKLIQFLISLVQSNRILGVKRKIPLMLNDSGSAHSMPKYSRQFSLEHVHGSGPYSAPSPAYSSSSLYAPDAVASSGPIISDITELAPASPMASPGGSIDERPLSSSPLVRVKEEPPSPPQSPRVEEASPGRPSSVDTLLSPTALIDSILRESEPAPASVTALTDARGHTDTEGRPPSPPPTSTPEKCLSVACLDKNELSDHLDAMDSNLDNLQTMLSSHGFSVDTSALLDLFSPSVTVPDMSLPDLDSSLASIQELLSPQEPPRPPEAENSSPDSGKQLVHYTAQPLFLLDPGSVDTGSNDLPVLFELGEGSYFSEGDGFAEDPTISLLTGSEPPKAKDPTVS
Procedure, shortened: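 After a 24 h incubation with test chemical, transfected HepG2 cells were harvested for RNA; reporter transcripts were measured by RT-PCR and capillary electrophoresis. Values reflect gain or loss of signal relative to DMSO.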

[7] = ATG_PPRE_CIS: Attagene CIS-FACTORIAL HepG2 Assay for human Peroxisome Proliferator-activated Response Element (PPRE) (AID 2282958); conditions: HepG2 PPRE cis-element reporter, Attagene transcription factor profiling; actives raise or lower the signal
Procedure, shortened: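 PPRE activity in HepG2: transient cis-reporter transfection, 24 h compound incubation, reporter mRNA by RT-PCR and CE fluorescence; gain/loss fitted against DMSO.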

[8] = ATG_TCF_b_cat_CIS: Attagene CIS-FACTORIAL HepG2 Assay for human T-Cell-Factor with beta-catenin (TCF/b-cat) (AID 2282965); conditions: HepG2 TCF/beta-catenin cis-reporter transcription, actives raise or lower the signal
Procedure, shortened: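 Cells of the HepG2 line carry transiently transfected reporter units whose promoters respond to endogenous factors. Twenty-four hours post-dosing, reporter mRNA induction is measured by fluorescent RT-PCR and capillary electrophoresis, with DMSO as baseline.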

[9] = ATG_M_06_TRANS: Attagene TRANS-FACTORIAL HepG2 Assay for M06 Transcription Factor (Internal Marker) (AID 2282983; active means hit-call score of the fitted dose curve at least 0.9, where 1 is the maximum;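 further: reporter transcript level by RT-PCR then capillary electrophoresis fluorescence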); conditions: HepG2 Attagene TRANS M06 internal marker reporter
Procedure, shortened: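 Internal-marker background readout from a multiplexed TRANS reporter system in HepG2; 24 h dosing; mRNA induction quantified by RT-PCR plus capillary electrophoresis fluorescence; DMSO as negative control and baseline.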

[10] = molecular target: Transcriptional activator Myb (Homo sapiens) (UniProt P10242); test: ATG_Myb_CIS: Attagene CIS-FACTORIAL HepG2 Assay for human Myeloblastosis (Myb) Proto-Oncogene Transcription Factor (AID 2282986); conditions: HepG2 Attagene CIS-FACTORIAL Myb reporter transcription; actives raise or lower the signal
Sequence of Transcriptional activator Myb (Homo sapiens) (P10242 whole entry, looked up): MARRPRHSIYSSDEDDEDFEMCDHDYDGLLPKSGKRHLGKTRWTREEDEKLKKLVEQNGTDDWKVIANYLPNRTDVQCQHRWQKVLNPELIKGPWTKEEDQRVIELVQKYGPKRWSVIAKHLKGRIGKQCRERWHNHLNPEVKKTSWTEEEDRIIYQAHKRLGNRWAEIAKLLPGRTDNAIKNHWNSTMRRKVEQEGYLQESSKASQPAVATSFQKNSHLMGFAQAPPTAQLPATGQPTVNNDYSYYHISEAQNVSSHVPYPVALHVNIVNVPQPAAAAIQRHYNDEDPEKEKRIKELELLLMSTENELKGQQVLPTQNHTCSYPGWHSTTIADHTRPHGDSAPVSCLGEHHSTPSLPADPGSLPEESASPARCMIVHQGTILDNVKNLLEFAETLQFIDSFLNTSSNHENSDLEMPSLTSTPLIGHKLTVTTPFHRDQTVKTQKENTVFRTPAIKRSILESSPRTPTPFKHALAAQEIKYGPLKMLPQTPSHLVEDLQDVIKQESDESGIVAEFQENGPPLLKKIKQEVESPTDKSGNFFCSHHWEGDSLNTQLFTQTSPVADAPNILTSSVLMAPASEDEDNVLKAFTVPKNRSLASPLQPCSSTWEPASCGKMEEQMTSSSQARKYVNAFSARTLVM
Procedure, shortened: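 After 24 h of compound dosing, total RNA from transfected HepG2 cells is reverse-transcribed and the reporter sequences amplified, labeled and separated by capillary electrophoresis. Values come from bidirectional fitting against DMSO.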

[11] = molecular target: Retinoic acid receptor RXR-alpha (Homo sapiens) (UniProt P19793); test: ATG_RXRa_TRANS: Attagene TRANS-FACTORIAL HepG2 Assay for human Retinoid X Receptor alpha (RXRa) (AID 2283012; active means hit-call score of the fitted dose curve at least 0.9, where 1 is the maximum)
Sequence of Retinoic acid receptor RXR-alpha (Homo sapiens) (P19793 whole entry, looked up, the tested form may be a part): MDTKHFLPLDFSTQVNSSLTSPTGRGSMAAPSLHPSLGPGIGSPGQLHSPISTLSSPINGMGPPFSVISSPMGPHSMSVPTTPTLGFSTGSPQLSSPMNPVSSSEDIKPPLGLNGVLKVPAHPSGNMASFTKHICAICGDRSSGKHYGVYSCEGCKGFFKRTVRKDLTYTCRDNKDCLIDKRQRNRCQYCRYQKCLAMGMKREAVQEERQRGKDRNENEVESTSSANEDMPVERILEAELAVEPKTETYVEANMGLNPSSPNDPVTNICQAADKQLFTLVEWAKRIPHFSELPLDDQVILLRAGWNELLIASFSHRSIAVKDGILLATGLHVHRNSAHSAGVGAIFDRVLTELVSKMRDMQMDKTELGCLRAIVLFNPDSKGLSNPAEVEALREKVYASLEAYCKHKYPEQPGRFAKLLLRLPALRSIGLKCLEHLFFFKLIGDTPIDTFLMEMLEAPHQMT
Procedure, shortened: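 HepG2 cells transiently transfected with GAL4-UAS reporter units and chimeric RXRa-Gal4 protein, treated 24 h. Reporter mRNA measured by RT-PCR, fluorescent labelling, HpaI digestion and capillary electrophoresis. Induction fitted against DMSO.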

[12] = molecular target: Cellular tumor antigen p53 (Homo sapiens) (UniProt P04637); test: TOX21_p53_BLA_p2_ratio: Tox21 HCT-116 p53 Agonism Beta-lactamase Assay, Ratio, Phase 2 (AID 2283592; active means hit-call score of the fitted dose curve at least 0.9, where 1 is the maximum)
Sequence of Cellular tumor antigen p53 (Homo sapiens) (P04637 whole entry, looked up): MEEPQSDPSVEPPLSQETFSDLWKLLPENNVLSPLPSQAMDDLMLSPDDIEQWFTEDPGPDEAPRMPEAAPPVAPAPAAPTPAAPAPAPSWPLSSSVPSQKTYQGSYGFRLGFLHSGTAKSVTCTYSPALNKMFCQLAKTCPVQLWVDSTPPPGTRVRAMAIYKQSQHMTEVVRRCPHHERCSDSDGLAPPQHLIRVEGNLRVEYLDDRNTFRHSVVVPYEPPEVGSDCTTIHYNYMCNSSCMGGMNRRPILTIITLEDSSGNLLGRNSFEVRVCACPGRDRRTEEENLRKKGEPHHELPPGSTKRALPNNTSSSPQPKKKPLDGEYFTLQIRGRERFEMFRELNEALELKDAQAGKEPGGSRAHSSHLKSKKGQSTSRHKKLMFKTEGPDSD
Procedure, shortened: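 Human colon HCT116 cells with an inducible p53 beta-lactamase reporter are exposed to test chemicals for 16 h at 37C. Reporter induction is read as the 460/530 nm emission ratio after CCF4-AM loading, normalized to DMSO.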

[13] = molecular target: Cellular tumor antigen p53 (Homo sapiens) (UniProt P04637); test: TOX21_p53_BLA_p3_ratio: Tox21 HCT-116 p53 Agonism Beta-lactamase Assay, Ratio, Phase 3 (AID 2283596; active means hit-call score of the fitted dose curve at least 0.9, where 1 is the maximum)
Procedure, shortened: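 HCT116 p53-bla cells (4000/well) given compound in DMSO (217-fold dilution) after 5 h, incubated 16 h at 37C. CCF4-AM substrate 2 h at room temperature; 460/530 nm emission ratio, gain fitted against DMSO.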

[14] = molecular target: Cellular tumor antigen p53 (Homo sapiens) (UniProt P04637); test: TOX21_p53_BLA_p5_ratio: Tox21 HCT-116 p53 Agonism Beta-lactamase Assay, Ratio, Phase 5 (AID 2283599; active means hit-call score of the fitted dose curve at least 0.9, where 1 is the maximum)
Procedure, shortened: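 HCT-116 p53-bla cells (4000/well) plated 5 h, dosed with compound (217-fold DMSO dilution) for 16 h at 37 C; CCF4-AM substrate 2 h at room temperature. Activity is the 460/530 nm emission ratio (405 nm excitation), fitted in gain-of-signal direction versus DMSO.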

[15] = ATG_MRE_CIS: Attagene CIS-FACTORIAL HepG2 Assay for human Metal Responsive Element (MRE) (AID 2282954); conditions: HepG2 MRE cis-reporter transcription, Attagene multiplex; actives raise or lower the signal
Procedure, shortened: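 HepG2 cells transiently transfected with cis-element-driven reporter units; mRNA measured 24 h after dosing. Reporter transcripts quantified by RT-PCR, FAM labelling, HpaI digestion and capillary electrophoresis; bidirectional fit versus DMSO.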

[16] = ATG_PBREM_CIS: Attagene CIS-FACTORIAL HepG2 Assay for human Phenobarbital-responsive Enhancer Module (PBREM) (AID 2282955); conditions: HepG2 PBREM cis-reporter, Attagene multiplexed transcription; actives raise or lower the signal
Procedure, shortened: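 Measures endogenous factor action on a phenobarbital-responsive enhancer module. HepG2 transiently carrying cis reporters, 24 h treatment, mRNA read-out by RT-PCR plus capillary electrophoresis.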

[17] = molecular target: Nuclear receptor subfamily 4 group A member 2 (Homo sapiens) (UniProt P43354); test: ATG_NURR1_TRANS: Attagene TRANS-FACTORIAL HepG2 Assay for human Nuclear Receptor Related Protein 1 (NURR1) (AID 2282985; active means hit-call score of the fitted dose curve at least 0.9, where 1 is the maximum); conditions: HepG2 Attagene TRANS reporter, mRNA readout
Sequence of Nuclear receptor subfamily 4 group A member 2 (Homo sapiens) (P43354 whole entry, looked up, the tested form may be a part): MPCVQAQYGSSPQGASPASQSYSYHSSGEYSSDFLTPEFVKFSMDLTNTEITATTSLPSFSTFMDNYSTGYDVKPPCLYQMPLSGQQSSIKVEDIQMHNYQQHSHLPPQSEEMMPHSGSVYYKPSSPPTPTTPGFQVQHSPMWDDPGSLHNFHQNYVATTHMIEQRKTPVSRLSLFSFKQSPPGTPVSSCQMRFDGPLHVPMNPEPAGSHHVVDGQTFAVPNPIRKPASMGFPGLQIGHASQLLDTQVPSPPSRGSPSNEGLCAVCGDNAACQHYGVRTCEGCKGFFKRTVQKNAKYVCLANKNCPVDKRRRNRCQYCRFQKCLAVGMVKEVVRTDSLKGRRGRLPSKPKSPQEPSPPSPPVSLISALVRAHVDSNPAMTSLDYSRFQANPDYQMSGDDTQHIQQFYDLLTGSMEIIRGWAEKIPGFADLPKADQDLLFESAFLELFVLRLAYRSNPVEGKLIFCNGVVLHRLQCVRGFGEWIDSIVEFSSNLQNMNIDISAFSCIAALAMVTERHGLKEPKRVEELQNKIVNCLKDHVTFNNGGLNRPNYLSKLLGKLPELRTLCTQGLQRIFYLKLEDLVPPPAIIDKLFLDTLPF
Procedure, shortened: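 HepG2 cells transiently transfected with NURR1-Gal4 chimera and GAL4-UAS reporter units; after 24 hr compound exposure, reporter mRNA quantified by RT-PCR and capillary electrophoresis; gain of signal fitted against DMSO.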

[18] = molecular target: Nuclear respiratory factor 1 (Homo sapiens) (UniProt Q16656); test: ATG_NRF1_CIS: Attagene CIS-FACTORIAL HepG2 Assay for human Nuclear Respiratory Factor 1 (NRF1) Orphan Gene (AID 2282987); conditions: HepG2 NRF1 cis-element reporter, Attagene multiplex; actives raise or lower the signal
Sequence of Nuclear respiratory factor 1 (Homo sapiens) (Q16656 whole entry, looked up): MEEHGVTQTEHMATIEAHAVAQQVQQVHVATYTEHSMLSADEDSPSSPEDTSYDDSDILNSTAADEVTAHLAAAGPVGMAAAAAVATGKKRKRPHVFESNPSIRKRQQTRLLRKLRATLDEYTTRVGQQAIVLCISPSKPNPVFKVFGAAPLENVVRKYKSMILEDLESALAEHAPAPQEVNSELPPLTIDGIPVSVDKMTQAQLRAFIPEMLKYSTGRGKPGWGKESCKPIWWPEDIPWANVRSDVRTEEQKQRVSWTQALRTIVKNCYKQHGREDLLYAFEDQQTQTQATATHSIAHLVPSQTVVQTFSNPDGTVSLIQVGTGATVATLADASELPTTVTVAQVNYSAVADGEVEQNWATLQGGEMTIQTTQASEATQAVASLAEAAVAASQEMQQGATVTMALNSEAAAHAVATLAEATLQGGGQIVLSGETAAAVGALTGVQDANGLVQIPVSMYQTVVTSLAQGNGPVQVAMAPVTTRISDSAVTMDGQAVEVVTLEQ
Procedure, shortened: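 Measured: fluorescent reporter-specific RT-PCR products from transfected HepG2 cells, separated by capillary electrophoresis. Exposure lasted 24 h. Analysis used bidirectional curve fitting with DMSO as negative control.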

[19] = molecular target: Cellular tumor antigen p53 (Homo sapiens) (UniProt P04637); test: TOX21_p53_BLA_p4_ratio: Tox21 HCT-116 p53 Agonism Beta-lactamase Assay, Ratio, Phase 4 (AID 2283601; active means hit-call score of the fitted dose curve at least 0.9, where 1 is the maximum)
Procedure, shortened: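 HCT-116 p53 beta-lactamase reporter cells (4000/well) preincubated 5 h, then compound (217-fold dilution of DMSO stock) for 16 h at 37C. CCF4-AM substrate added 2 h at room temperature; 460/530 nm emission ratio fitted upward versus DMSO.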

[20] = molecular target: Hypoxia-inducible factor 1-alpha (Homo sapiens) (UniProt Q16665); test: ATG_HIF1a_CIS: Attagene CIS-FACTORIAL HepG2 Assay for human Hypoxia Inducible Factor 1 (HIF1A) (AID 2282951); conditions: HepG2 Attagene cis-factorial HIF1a reporter transcription; actives raise or lower the signal
Sequence of Hypoxia-inducible factor 1-alpha (Homo sapiens) (Q16665 whole entry, looked up): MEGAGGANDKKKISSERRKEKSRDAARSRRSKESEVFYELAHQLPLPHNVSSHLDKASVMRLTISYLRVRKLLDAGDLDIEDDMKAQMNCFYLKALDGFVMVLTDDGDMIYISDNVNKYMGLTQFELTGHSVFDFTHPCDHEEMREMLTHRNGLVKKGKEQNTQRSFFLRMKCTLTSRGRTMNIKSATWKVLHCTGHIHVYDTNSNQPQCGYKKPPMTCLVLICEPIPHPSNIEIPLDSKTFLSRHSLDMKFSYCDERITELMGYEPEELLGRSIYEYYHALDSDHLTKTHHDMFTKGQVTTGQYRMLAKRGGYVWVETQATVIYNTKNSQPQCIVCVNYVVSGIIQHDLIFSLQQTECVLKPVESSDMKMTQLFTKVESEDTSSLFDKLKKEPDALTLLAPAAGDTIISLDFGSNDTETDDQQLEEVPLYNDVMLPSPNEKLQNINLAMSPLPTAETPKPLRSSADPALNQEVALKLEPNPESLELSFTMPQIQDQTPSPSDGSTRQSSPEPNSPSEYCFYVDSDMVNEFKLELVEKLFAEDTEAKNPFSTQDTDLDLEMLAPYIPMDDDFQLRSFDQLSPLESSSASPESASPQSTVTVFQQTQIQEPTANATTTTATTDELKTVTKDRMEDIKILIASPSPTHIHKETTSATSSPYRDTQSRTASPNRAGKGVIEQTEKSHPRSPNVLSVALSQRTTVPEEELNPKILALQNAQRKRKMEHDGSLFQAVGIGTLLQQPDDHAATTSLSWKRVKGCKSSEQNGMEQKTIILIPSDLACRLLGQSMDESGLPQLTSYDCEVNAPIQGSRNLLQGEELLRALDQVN
Procedure, shortened: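 After 24 h chemical exposure of reporter-transfected HepG2 cells, reporter cDNA was PCR-amplified, labelled by 6-FAM primer extension (2 min 95 C, 20 s 68 C, 10 min 72 C), HpaI-cut (2 h, 37 C) and analysed by CE.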

Measured: AC50

Oc1cc(Cl)ccc1Cl
not listed: [15] | [16] | [17] | [18] | [19] | [20]
inactive: all other assays above

C=CC(=O)OC
not listed: [1] | [2] | [3] | [11] | [13] | [14] | [20]
inactive: all other assays above

N#Cc1cccc(C#N)c1
not listed: [6] | [14] | [15] | [17]
inactive: all other assays above

CCC(Br)(CC)C(=O)NC(N)=O
not listed: [3] | [4] | [5] | [13] | [17] | [19]
inactive: all other assays above

Cc1ncc(C[n+]2csc(CCO)c2C)c(N)n1
not listed: [3] | [6] | [8] | [9] | [10] | [11] | [15] | [20]
inactive: all other assays above

c1ccc(P(c2ccccc2)c2ccccc2)cc1
active: [8] 158 µM
not listed: [10] | [11] | [12] | [13] | [17] | [19]
inactive: all other assays above

O=C(NC(=O)c1c(F)cccc1F)Nc1ccc(Oc2ccc(C(F)(F)F)cc2Cl)cc1F
active: [4] 26.3 µM
not listed: [3] | [5] | [6] | [9] | [14] | [15] | [17]
inactive: all other assays above

O=C(O)CCCc1ccc(N(CCCl)CCCl)cc1
active: [8] 143 µM | [12] 64.5 µM and 68.4 µM and 32.3 µM | [13] 43.5 µM and 42.8 µM and 23 µM | [14] 62.6 µM and 64.8 µM and 27.3 µM | [19] 71 µM
inactive: [1] | [2] | [4] | [5] | [6] | [15] | [7] | [9] | [17] | [10] | [18] | [11] | [19]

C=CCc1ccc(OC(=O)Cc2ccccc2)c(OC)c1
not listed: [2] | [13] | [14] | [15] | [18] | [19] | [20]
inactive: all other assays above

CN1C(=O)CCS(=O)(=O)C1c1ccc(Cl)cc1 (stereo not drawn)
inactive: [1] | [2] | [3] | [4] | [5] | [6] | [15] | [8] | [9] | [10] | [18]
